Composite z-score and z-score data for 16 compounds are collected here from PubChem BioAssay.

A short description of test [1]: binders of probe aFSTL3 on microarray, primary screen, stem cell growth factor project, biochemical, small-molecule microarray, fluorescence 635/667 (AID 1064).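 Further: measures binding of the biotinylated anti-FSTL3 antibody to printed compounds.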 The note with it: higher = more signal.
The nature of test [2]: binders from COS7 lysate, DM2A8 probe, primary screen, torsin A project, cell lysate, small-molecule microarray, fluorescence 635/667 (AID 1065). The settings on record: higher = more signal, COS7 lysate expressing mutant human TOR1A.
Test [3] in a line: binders of probe aFGF2 on microarray, primary screen, stem cell growth factor project, biochemical, small-molecule microarray, fluorescence 635/667 (AID 1067).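 Further: measures binding of biotinylated aFGF2 protein to printed compounds on slides; z-score merges feature fluorescence and signal-to-noise across triplicate slides.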 The settings on record: higher = more signal.
The nature of test [4]: binders of probe aFGF10 on microarray, primary screen, stem cell growth factor project, biochemical, small-molecule microarray, fluorescence 635/667 (AID 1071).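 Further: score merges 667 nm spot intensity and signal to noise from triplicate slides.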 The settings on record: higher = more signal.
Test [5] addresses Neurogenic locus notch homolog protein 2 (Homo sapiens) (UniProt Q04721). The experiment in a line: Notch2 binders on small-molecule microarrays, primary screen, biochemical, small-molecule microarray, 635 nm fluorescence, stem cell growth factors (AID 1073). The settings on record: Notch2 binding, higher = more signal.
For test [6], the target named is Pro-neuregulin-1, membrane-bound isoform (Homo sapiens) (UniProt Q02297). The experiment in a line: NRG1 binders on small-molecule microarrays, primary screen, psychiatric disease protein project, biochemical, small-molecule microarray, fluorescence 635/667 (AID 1075).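 Further: score combines 667 nm spot fluorescence with signal to noise.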 The settings on record: NRG1 binding, 635 nm fluorescence, higher = more signal.
Chain of Pro-neuregulin-1, membrane-bound isoform (Homo sapiens) (Q02297 whole entry, looked up, the tested form may be a part, canonical isoform): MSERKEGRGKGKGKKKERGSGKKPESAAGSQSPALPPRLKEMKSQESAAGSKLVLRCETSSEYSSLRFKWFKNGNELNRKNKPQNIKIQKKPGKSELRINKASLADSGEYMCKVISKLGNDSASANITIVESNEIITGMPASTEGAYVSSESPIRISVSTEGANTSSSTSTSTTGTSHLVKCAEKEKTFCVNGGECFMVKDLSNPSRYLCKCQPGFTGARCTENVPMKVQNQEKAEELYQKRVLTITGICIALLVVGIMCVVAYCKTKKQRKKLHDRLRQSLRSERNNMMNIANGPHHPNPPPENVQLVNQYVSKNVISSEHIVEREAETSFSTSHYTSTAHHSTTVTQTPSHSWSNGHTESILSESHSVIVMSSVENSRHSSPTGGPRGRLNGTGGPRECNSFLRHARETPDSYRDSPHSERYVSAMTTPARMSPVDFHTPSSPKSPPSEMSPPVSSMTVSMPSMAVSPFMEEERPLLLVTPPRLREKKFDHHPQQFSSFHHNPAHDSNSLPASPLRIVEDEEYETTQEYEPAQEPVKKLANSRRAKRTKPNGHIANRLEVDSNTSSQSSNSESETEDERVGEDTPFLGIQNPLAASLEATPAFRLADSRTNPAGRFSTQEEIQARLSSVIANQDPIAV
In test [7] the test system is Neuregulin-1 EGF-like domain. As to the kind of experiment: binders of neuregulin-1 EGF-like domain, primary screen, biochemical, small-molecule microarray, 635 nm fluorescence (AID 1081).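 Further: binding of the protein to compounds printed on small-molecule microarray slides.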 The note with it: small-molecule microarray binding, higher = more signal.
Test [8] is described as follows: FRG1 promoter luciferase signal modulators, primary screen, FRG1 inhibition for FSHD, cell-based, C2C12 myotubes, firefly/Renilla luciferase, luminescence (AID 1084). The settings on record: higher = more signal, called active from +8 up or from −8 down.
The nature of test [9]: binders of probe aFST on microarray, primary screen, stem cell growth factor project, biochemical, small-molecule microarray, fluorescence 635/667 (AID 1086).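 Further: score merges 667 nm fluorescence with signal-to-noise of each printed compound spot.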 The note with it: higher = more signal.
A short description of test [10]: binders of probe aHhip on microarray, primary screen, stem cell growth factor project, biochemical, small-molecule microarray, fluorescence 635/667 (AID 1087).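 Further: score merges spot fluorescence at 667nm with spot signal to noise ratio.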 The note with it: higher = more signal.

Structures are written as SMILES. Active and inactive are the calls of the source.

Chain of Neurogenic locus notch homolog protein 2 (Homo sapiens) (Q04721 whole entry, looked up, canonical isoform): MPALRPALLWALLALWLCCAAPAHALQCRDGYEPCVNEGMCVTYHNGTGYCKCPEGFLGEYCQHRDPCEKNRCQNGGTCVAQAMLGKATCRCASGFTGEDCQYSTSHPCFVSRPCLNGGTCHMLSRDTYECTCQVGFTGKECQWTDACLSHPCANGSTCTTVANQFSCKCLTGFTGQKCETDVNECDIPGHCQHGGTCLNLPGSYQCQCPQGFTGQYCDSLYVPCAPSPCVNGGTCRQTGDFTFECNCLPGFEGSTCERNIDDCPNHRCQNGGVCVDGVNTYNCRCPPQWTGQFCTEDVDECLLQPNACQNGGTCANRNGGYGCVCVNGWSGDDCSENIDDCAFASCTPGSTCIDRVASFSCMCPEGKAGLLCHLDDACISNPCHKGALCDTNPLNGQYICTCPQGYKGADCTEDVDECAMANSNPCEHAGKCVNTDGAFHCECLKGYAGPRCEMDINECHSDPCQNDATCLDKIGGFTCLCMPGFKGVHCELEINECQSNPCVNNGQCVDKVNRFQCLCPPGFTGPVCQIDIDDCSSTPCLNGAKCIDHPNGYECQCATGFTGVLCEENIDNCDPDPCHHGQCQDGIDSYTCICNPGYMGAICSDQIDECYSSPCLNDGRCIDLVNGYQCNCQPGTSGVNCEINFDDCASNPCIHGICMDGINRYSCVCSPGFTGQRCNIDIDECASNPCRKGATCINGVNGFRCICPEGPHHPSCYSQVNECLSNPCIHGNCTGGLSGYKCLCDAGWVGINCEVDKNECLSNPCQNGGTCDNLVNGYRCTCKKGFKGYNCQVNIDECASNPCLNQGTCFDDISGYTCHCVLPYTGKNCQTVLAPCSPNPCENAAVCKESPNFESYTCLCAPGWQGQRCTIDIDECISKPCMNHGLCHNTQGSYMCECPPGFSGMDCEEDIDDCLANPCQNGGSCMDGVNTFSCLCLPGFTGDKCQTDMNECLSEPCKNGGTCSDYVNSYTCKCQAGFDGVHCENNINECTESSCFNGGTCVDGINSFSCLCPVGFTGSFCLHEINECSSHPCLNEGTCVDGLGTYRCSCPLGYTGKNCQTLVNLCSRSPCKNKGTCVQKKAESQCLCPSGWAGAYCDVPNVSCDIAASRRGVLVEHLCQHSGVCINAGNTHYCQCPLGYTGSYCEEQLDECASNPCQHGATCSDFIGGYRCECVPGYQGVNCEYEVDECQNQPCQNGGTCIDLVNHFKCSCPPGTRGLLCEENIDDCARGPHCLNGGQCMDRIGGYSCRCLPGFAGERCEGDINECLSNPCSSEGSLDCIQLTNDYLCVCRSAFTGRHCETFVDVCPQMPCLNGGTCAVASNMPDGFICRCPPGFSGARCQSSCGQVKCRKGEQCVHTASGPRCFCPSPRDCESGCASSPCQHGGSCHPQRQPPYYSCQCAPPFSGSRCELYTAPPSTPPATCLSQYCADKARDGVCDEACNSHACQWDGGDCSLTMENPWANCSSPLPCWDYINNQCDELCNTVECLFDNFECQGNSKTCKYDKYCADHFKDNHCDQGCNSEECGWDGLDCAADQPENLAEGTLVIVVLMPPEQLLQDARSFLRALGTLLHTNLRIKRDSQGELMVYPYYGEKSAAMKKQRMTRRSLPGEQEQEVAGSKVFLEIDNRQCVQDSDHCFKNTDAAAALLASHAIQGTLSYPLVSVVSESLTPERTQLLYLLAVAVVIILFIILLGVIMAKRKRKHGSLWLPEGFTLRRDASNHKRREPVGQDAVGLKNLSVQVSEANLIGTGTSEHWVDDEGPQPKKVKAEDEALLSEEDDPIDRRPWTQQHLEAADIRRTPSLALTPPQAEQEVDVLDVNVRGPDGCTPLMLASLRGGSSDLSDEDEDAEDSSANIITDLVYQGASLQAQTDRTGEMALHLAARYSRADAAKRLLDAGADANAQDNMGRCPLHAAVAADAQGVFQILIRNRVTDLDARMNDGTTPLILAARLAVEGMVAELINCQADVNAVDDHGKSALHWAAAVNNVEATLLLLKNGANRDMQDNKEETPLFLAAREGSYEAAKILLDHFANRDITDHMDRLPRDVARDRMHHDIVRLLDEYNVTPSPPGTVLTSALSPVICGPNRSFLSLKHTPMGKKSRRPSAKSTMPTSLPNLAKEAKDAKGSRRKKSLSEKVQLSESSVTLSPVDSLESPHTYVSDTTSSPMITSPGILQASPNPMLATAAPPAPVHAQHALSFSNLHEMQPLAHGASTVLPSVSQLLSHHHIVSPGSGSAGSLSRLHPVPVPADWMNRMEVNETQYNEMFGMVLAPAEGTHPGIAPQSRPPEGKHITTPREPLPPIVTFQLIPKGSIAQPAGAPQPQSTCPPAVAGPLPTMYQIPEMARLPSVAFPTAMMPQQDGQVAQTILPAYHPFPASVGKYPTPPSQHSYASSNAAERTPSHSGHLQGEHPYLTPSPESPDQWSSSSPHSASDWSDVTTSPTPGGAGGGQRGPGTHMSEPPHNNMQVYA

Turning to `COC(=O)C(CC#Cc1ccc2c(c1)[C@]1(C(=O)N2)[C@H](C(=O)N2CCc3cc(OC)c(OC)cc3C2)[C@H]2C(=O)O[C@H](c3ccccc3)[C@H](c3ccccc3)N2[C@@H]1c1ccccc1OCCO)C(=O)OC`, the composite z-score in test [1] is -0.385; in test [2], 1.03; in test [3], -0.0037; in test [4] it was 0.738; in test [5] it was 1.15; in [6], 1.67. Moreover, the results for the composite z-score in test [7], in [9] and in test [10] were 1.25, 0.529 and -0.0346, respectively. The z-score in test [8] is 1.31 (inactive).
`CCOC(=O)C1=CC[C@@H](c2ccc(OC)cc2)N(S(=O)(=O)c2ccc(C)cc2)[C@H]1c1ccc(C)cc1`: the composite z-score in test [1] is -0.208; in [2], -0.236; in test [3], -0.062; in [4] it was 0.584; in test [5] it was 1.52; in test [6], 0.46. Further, the composite z-score in test [7] is 1.05; in test [9], 1.11; in test [10], -0.0618. Besides, the z-score in test [8] is 0.0599 (inactive).
For `COCC(=C=CC[C@H](O)c1ccccc1OCCO)C[C@H](O)COCc1ccccc1`, the composite z-score in test [1] is -0.287; in [2] it was 0.584; in test [3], -0.0004; in test [4], 1.3; in test [5], 0.41; in test [6], 1.22. In addition, the composite z-score in test [7] came to 0.571; in test [9], 0.092; in test [10], 0.107. The z-score in test [8] was 0.291 (inactive).
For the compound `COC(=O)[C@@]1(Cc2ccc(OC)cc2)[C@H]2c3cc(C(=O)N4CCCC4)n(Cc4ccc(C(F)(F)F)nc4)c3C[C@H]2CN1C(=O)c1ccccc1`, the composite z-score in test [1] was 0.308; in [2], 0.374; in [3], -0.102; in [4], 0.999; in [5], 1.21; in test [6] it was 1.66. The composite z-score in test [7] was 1.24; in test [9] it was -0.25; in [10], 0.388. In addition, the z-score in test [8] was 0.491 (inactive).
For `C=CCN1C(=O)[C@]2(O[C@H](CCn3cc([C@H](O)c4ccccc4)nn3)[C@@H]([Si](C)(C)c3ccc(OC)cc3)[C@@H]2C)c2cc(NC(=O)c3ccc(OC)cc3)ccc21`, the composite z-score is -0.255 in [1]; 0.39 in test [2]; -0.112 in [3]; 0.141 in [4]; 0.603 in [5]; 0.0976 in test [6]. Moreover, the results for the composite z-score in [7], in test [9] and in test [10] were 0.519, 0.0019 and 0.0722, respectively. Besides, the z-score in test [8] is -2.62 (inactive).
Regarding `COC(=O)[C@@]1(Cc2ccc(F)cc2)[C@H]2c3cc(C(=O)N(C)C)n(CCc4ccc(O)c(O)c4)c3C[C@H]2CN1C(=O)c1ccccc1`, the composite z-score in [1] is -0.0383; in [2], -0.134; in [3], 0.187; in [4], 0.876; in [5] it was 1.68; in test [6], 0.562. In addition, the composite z-score is 1 in test [7], 0.662 in test [9] and -0.374 in test [10]. Also, the z-score in test [8] was 0.115 (inactive).
For `[N-]=[N+]=Nc1ccccc1[C@@H]1OC(c2ccc(OCCCO)cc2)=N[C@]1(Cc1ccccc1)C(=O)NCCN1CCOCC1`, the composite z-score in test [1] is -0.0258; in test [2] it was 2.32; in test [3] it was -0.001; in test [4], 0.916; in test [5], 1.21; in [6] it was -0.238. Further, the composite z-score in test [7] was 1.33; in test [9], 1.26; in test [10] it was 0.24. The z-score in test [8] is -0.906 (inactive).
With `C[C@@H]1ON(c2ccccc2)[C@H](c2ccccc2)[C@H]1C(=O)O`, the composite z-score was -0.0301 in test [1]; 0.112 in test [2]; -0.085 in test [3]; 0.364 in [4]; 0.0812 in [5]; -0.515 in [6]. In addition, the figures for the composite z-score in test [7], in [9] and in [10] were -0.198, -0.0817 and 0.289, respectively. Further, the z-score in test [8] is -0.313 (inactive).
Turning to `CC(C)(C)OC(=O)CC[C@@]1(C(=O)NCCN2CCOCC2)N=C(c2ccc(OCCCO)cc2)O[C@@H]1c1ccccc1CN=[N+]=[N-]`, the composite z-score in test [1] was determined as 0.202; in test [2] it was 0.213; in test [3], 0.0154; in [4] it was 0.167; in test [5], 0.422; in test [6], 1.54. Further, the figures for the composite z-score in test [7], in [9] and in test [10] were 0.914, 0.157 and 0.0106, respectively. In addition, the z-score in test [8] is 5.92 (inactive).
Turning to `COCCOC(=O)N1C(=O)[C@@]2(c3cc(C#CCC(C(=O)OC)C(=O)OC)ccc31)[C@H](C(N)=O)[C@H]1C(=O)O[C@H](c3ccccc3)[C@H](c3ccccc3)N1[C@@H]2c1ccc(O)cc1`, the composite z-score in test [1] is -0.291; in test [2], 0.79; in test [3], 0.015; in [4], 1.2; in [5], 1.57; in test [6], 1.6. Moreover, the composite z-score is 1.23 in test [7], 0.838 in test [9] and 0.0768 in [10]. Further, the z-score in [8] is 3.78 (inactive).
With `COCCCNC(=O)[C@@]1(Sc2ccc(C)cc2)CC(=O)N(Cc2ccccc2C(F)(F)F)[C@@H]1c1ccc(CO)cc1I`, the composite z-score was 1.21 in test [1]; -0.204 in test [2]; -0.132 in test [3]; -2.12 in [4]; -1.8 in test [5]; 1.17 in test [6]. For the same compound, the figures for the composite z-score in test [7], in [9] and in [10] were -0.823, -0.228 and -0.132, respectively. Besides, in [8], the z-score was -0.903 (inactive).
On to `COc1ccc(C(O)C2C=CC3C(=O)N(c4ccccc4)C(=O)C3N2Nc2ccc([N+](=O)[O-])cc2)c2ccccc12` (stereo not given), for which the composite z-score worked out at 0.138 in [1]; 0.263 in test [2]; 0.0688 in [3]; 0.852 in [4]; 1.6 in [5]; 1.75 in [6]. Also, the figures for the composite z-score in test [7], in test [9] and in test [10] were 1.27, 0.812 and 0.251, respectively. Also, the z-score in test [8] is 0.337 (inactive).
Turning to `CC(C)NC(=O)[C@@]1(c2ccc([N+](=O)[O-])cc2)CC(=O)N(CC23CC4CC(CC(C4)C2)C3)[C@@H]1c1ccc(CO)cc1`, the composite z-score in test [1] is 1.43; in test [2], 0.522; in [3] it was 0.516; in test [4], 1.02; in test [5], 1.42; in test [6], 1.9. Besides, the values for the composite z-score in [7], in test [9] and in test [10] were 1.18, 1.86 and 1.11, respectively. Further, in test [8], the z-score was -3.57 (inactive).
As to `O=C1O[C@H](c2ccccc2)[C@H](c2ccccc2)N2[C@H]1[C@@H](C(=O)N1CCN(c3ncccn3)CC1)[C@]1(C(=O)Nc3ccc(C#CCCO)cc31)[C@H]2c1ccc(O)cc1`, the composite z-score in [1] was -0.153; in [2], -0.162; in test [3], 0.0033; in [4], 0.597; in test [5] it was 1.01; in test [6] it was 1.71. For the same compound, the composite z-score in test [7] stood at 0.979; in test [9], 0.0354; in [10], 0.0373. The z-score in [8] is 1.34 (inactive).
`C=CCOC(=O)[C@H]1[C@@H]2C(=O)O[C@@H](c3ccccc3)[C@@H](c3ccccc3)N2[C@@H](c2ccc(OCCOC(=O)[C@@H]3C[C@@H]4C(=O)N[C@@H](CCCCNC(C)=O)C(=O)N4[C@@H]3c3cccc(OCCO)c3)cc2)[C@]12C(=O)Nc1ccccc12`: the composite z-score was 0.125 in test [1]; 1.67 in [2]; -0.024 in test [3]; 0.489 in [4]; 0.717 in test [5]; 1.19 in test [6]. The composite z-score is 1.3 in [7], 0.324 in test [9] and -0.0994 in test [10]. For the same compound, in test [8], the z-score is 1.26 (inactive).
Consider `O=C1N(CCS(=O)(=O)c2ccccc2)c2ccccc2C[C@]12N=C(c1ccc(OCCCO)cc1)O[C@@H]2c1ccccc1`, for which the composite z-score in [1] is 0.227; in test [2] it was 0.335; in test [3], 0.0605; in test [4] it was -0.122; in test [5], 1.15; in [6], 0.333. The composite z-score was determined as 1.23 in test [7], 0.734 in [9] and 0.0053 in [10]. Besides, the z-score in [8] is -0.253 (inactive).
